# SNCA viab count – cell viability loss counter-screen. 150,000 compounds, 0.12% hits. Potency, µM (doses to about 57.1 µM), inactives show at the top dose activity change, negative = cytotoxicity, usual class: cytotoxic. HEK-293-SNCA-luc viability, GF-AFC fluorescence, 24 h. AID 1671193;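 note: potency is the fitted concentration of half-maximal effect; 0% = DMSO-treated cells and -100% = medium-only wells without cells; nearly all actives have a fitted effect of over 30% in size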
#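 Cytotoxicity counterscreen: after 24 h compound treatment of genome-edited SNCA-luciferase HEK-293 cells, live-cell protease substrate GF-AFC read by fluorescence after 30 min; activity scaled between DMSO (0%) and medium-only (-100%), curves Hill-fitted.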
# IP6K1 inh – blocks human inositol hexakisphosphate kinase 1 | activity change, % (series mostly up to about 58 µM) | 140,000 compounds, 0.81% hits | AID 1645851 | IP6K1 kinase, ADP-Glo luminescence, 2 h; active compounds read low | Q92551; in the data active = activity change below about -25%; note: % is set by controls: 0 for no effect and ±100 for the full control effect
# Target sequence (Q92551 whole entry, looked up): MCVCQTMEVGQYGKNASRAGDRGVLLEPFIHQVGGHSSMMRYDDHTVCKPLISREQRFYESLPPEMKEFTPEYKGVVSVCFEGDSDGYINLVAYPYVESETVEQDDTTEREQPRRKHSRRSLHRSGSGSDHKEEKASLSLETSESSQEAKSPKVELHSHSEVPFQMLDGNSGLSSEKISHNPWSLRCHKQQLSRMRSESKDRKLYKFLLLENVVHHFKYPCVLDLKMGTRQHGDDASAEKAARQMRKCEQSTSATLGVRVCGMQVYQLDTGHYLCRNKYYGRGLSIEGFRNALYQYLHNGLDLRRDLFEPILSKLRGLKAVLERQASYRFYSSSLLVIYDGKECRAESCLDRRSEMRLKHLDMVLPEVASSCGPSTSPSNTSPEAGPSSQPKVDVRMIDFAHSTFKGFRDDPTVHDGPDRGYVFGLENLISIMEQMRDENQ
#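 ADP-Glo luminescence measures ADP made by human IP6K1 during a 2 h RT reaction with ATP/IP6 (mix at 1.3 mM/130 uM); top library doses 57.5 and 19.1 uM final.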
# KDM5B inh – blocks human KDM5B histone demethylase activity; 220,000 compounds, 2.6% hits; AID 1347165; KDM5B demethylase, FDH-coupled NADH fluorescence (FDH is formaldehyde dehydrogenase); Potency, µM (highest dose often 57.7 µM), most hits filed as inhibitors; Q9UGL1; note: potency is the fitted concentration of half-maximal effect; 0% is about no effect; nearly all actives have a fitted effect of over 70% in size
#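 Measured: NADH fluorescence change, 30 min, RT. System: KDM5BΔAP 200 nM final, H3K4me3 peptide, α-KG, Fe(II), ascorbate, NAD⁺ plus FDH, pH 7.5 HEPES. Compounds: titrated, 10 min pre-incubation with enzyme.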
# SNCA expr inhib – inhibitors of alpha-synuclein (SNCA) gene expression. 140,000 compounds, 0.17% hits. Potency, µM (titrated, usually from 57.2 µM), inactives show at the top dose activity change, negative = inhibition, usual class: inhibitors. HEK-293 SNCA-luciferase knock-in, luminescence, 24 h;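 note: potency is the fitted concentration of half-maximal effect; plate controls were DMSO cells for no effect and cell-free wells for full effect; nearly all actives have a fitted effect of over 45% in size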
# Numbers without * were called inactive; i = inactive; ? = inconclusive; . = not tested or not shown; ! = a repeat was not active; [ ] = remark or other dose. In the library only some 3% were active in any assay of this set; here they are far more common. Unless noted, calls come from the whole dose curve; as a rule, active = well fitted curve in the direction sought with a large enough effect; inconclusive = small, poorly fitted or top-dose-only effect, or another doubt; inactive = no such curve, though single readings can be large; an effect the other way counts as inactive or inconclusive.
SMILES,SNCA viab count,IP6K1 inh,KDM5B inh,SNCA expr inhib
Cc1noc(C)c1-c1cc(-c2ccccc2C(F)(F)F)cn2cncc12,-15%[87.6 µM],-7,40µM*,11%[87.6 µM]
Cn1nccc1C(=O)Nc1sc2c(c1C#N)CCCCC2,.,.,i,.
O=C(O)C1(O)CCN(c2ncc(F)c(N3CCOCC3)n2)CC1,7%,16,28µM*,13%
O=C(O)c1cc(Cl)cc(Cl)c1I,.,.,i,.
Cc1ccccc1S(=O)(=O)N1CCCC(CCC(=O)NC2CC2)C1 (stereo not drawn),5%,2,14µM*,?
COc1ccc(-c2noc(-c3nc(Cc4ccccc4)no3)n2)cc1,-3%,3,32µM*,-13%
CNC(=O)CSC12CC3CC(CC(C3)C1)C2,.,.,i,.
O=C(Nc1ccc2oc(-c3cccnc3)nc2c1)c1cccc(Cl)c1,.,.,i,.
O=C(NCc1ccc(F)cc1)c1cc(C2CC2)nc2onc(C3CCCNC3)c12 (stereo not drawn),11%,5,i,6%
Cc1cccc(-c2nc(Nc3ccc(C(=O)O)cc3)c3ccccc3n2)c1,.,.,i,.
COc1ccc(-c2cc3nc4c(c(=O)n3[nH]2)CN(C(=O)c2ccc3[nH]ccc3c2)CC4)cc1,3%,0,16µM*,?
C[S+](=O)([O-])c1ccc(-c2nccc3c(=O)cc(-c4cccnc4)oc23)cc1,7%[87.6 µM],-23,35µM*,-5%[87.6 µM]
c1ccc(Nc2ncc(-c3ccccc3)c3c2OCC3)cc1,5%[87.6 µM],-10,i,117%[87.6 µM]
O=C(NC1CCOC2(CCOCC2)C1)c1cnc2c(O)cccn2c1=O (stereo not drawn),?,10,32µM*,-22%
O=C(OC1CCOC1=O)c1ccccc1Sc1ccc(C(F)(F)F)cc1[N+](=O)[O-] (stereo not drawn),.,.,i,.
Cc1ncc2n1C(=O)N(C1CCN(Cc3ccc(F)cc3)CC1)C2,?,10,i,?
O=C(c1ccc(F)cc1)N1Cc2[nH]cnc2C[C@H]1c1nc(-c2ccc3c(c2)OCO3)no1,-10%[87.6 µM],-12,40µM*,?
CC(C)C[C@H](NC(=O)CNC(=O)OCc1ccccc1)C(=O)N[C@@H](Cc1ccccc1)C(=O)CCl,24µM*,15,.,.
O=C(COc1ccc(Br)cc1)Nc1nc(-c2ccc(Br)o2)ns1,.,.,i,.
O=S(=O)(c1cccc(C(F)(F)F)c1)N1CCN(c2ccc3nnc(C4CC4)n3n2)CC1,.,25,.,.
COc1ccccc1CNC(=O)c1cc2c(N(C)Cc3ccccc3)nc(C)cn2n1,-2%,14,14µM*,0%
Cc1ccccc1-n1nc(C)c(CCC(=O)NCC(C)C)c1Oc1cccc(F)c1,2%,18,22µM*,-26%
CC1(COc2cccnc2)COc2ccc(C(=O)NCc3ccc4c(c3)OCO4)cc2N1 (stereo not drawn),5%[87.6 µM],-6,16µM*,-20%[87.6 µM]
CN(C)c1cccc(-c2nccc3c(=O)cc(N4CCOCC4)oc23)c1,5%[87.6 µM],-23,35µM*,-12%[87.6 µM]
COc1ccc(CC(=O)NCCNC(=O)c2ccc(-c3cccc(C(F)(F)F)c3)cc2)cc1,.,7,.,.
SMILES,SNCA viab count,IP6K1 inh,KDM5B inh,SNCA expr inhib
COc1cc(C)c(CN(C)CC(O)COc2ccc(C)cc2)cc1OC (stereo not drawn),.,.,i,.
Cc1ccc(C(=O)N2CCN(c3nnc4cccc(C)n34)CC2)cc1F,-7%,48,28µM*,28%
CN(C)CCCNC(=O)c1ccc2c(c1)N(S(C)(=O)=O)CC2,5%,-4,?,2%
Cc1ccc(NC(=O)Cn2ccn3nc(-c4ccc(F)cc4)c(CO)c3c2=O)c(C)c1,-10%,-5,?,-26%
CCOc1nccnc1NC1CCN(C(=O)C2CCCO2)CC1 (stereo not drawn),-6%,-2,28µM*,-13%
Cc1cc(=O)n(CC(=O)Nc2cccc(Cl)c2)c(N2CCc3ccccc3C2)n1,?,-3,13µM*,?
COc1ccc(OCC2(C)COc3ccc(C(=O)NCc4cccc(F)c4)cc3N2)cc1 (stereo not drawn),-9%[87.6 µM],10,32µM*,-26%[87.6 µM]
COc1ccc(-c2cc(C(=O)NCC(C)C)c3c(C4CCNC4)noc3n2)cc1 (stereo not drawn),1%,4,?,12%
COC(=O)[C@@H]1Cc2c([nH]c3ccccc23)[C@H]2C[C@@H](NCCNC(C)=O)C[C@@H](c3ccccc3F)N21,4%,-12,?,24%
Cc1ccc(C(CC(=O)Nc2ccc(F)cc2)c2c[nH]c3ccccc23)cc1 (stereo not drawn),7%,-11,i,-17%
Cc1nc(CN2C[C@H](C(=O)Nc3cccc(Cl)c3)C[C@@H]2c2ccc(F)cc2)cs1,?,-5,?,?
COCCCn1c(C)cc(C(=O)N2CC(COC)C3(CCNCC3)C2)c1C (stereo not drawn),-9%,13,32µM*,-2%
O=C(CN1CC(=O)NC1=O)NCc1ccc2[nH]c3c(c2c1)CCCCCC3,-4%,15,22µM*,12%
CN(C)c1ncc2c(n1)C(C)(C(=O)NCC1CC1)CCC2 (stereo not drawn),2%[87.6 µM],29,32µM*,-25%[87.6 µM]
COc1ccc(CN2CCCC23Cc2ccccc2CNC3=O)c(O)c1 (stereo not drawn),3%,-7,i,-10%
CCN1CC2(CCN(C(=O)c3cccc(Cn4cccn4)c3)CC2)OC1=O,16%,-4,i,-15%
COc1ccc(NC(=O)N2CCc3c(C(=O)NC(C)C)cccc32)cc1,-11%,-4,i,3.5µM*
O=C(NCc1cccs1)c1cc(-c2ccccc2)c2nncn2n1,-8%,2,.,-6%
CCN(Cc1ccncc1)C(=O)CCC1CCN(S(=O)(=O)c2ccccc2)CC1,2%,20,i,-7%
O=C(NCc1ccc(Cl)cc1)c1cc2cccnn2n1,6%[87.6 µM],-1,32µM*,-5%[87.6 µM]
Nc1nc2c(c(=O)[nH]1)CCN(C(=O)CC(c1ccccc1)c1ccco1)C2 (stereo not drawn),9%,16,18µM*,11%
c1ccc(CC2=NOC3(CCN(Cc4ccccc4)C3)C2)cc1 (stereo not drawn),-4%[87.6 µM],16,32µM*,2%[87.6 µM]
Cc1cc(SCc2cc(Cl)c3c(c2)OCCCO3)nc(C)n1,.,.,i,.
c1ccc(Nc2cc3c(cn2)CN(Cc2ccc4[nH]ccc4c2)CCN3)cc1,?,-22,?,-2%[87.6 µM]
O=C(c1cnccn1)N1CCC2(CC1)CCC(O)(CN1CCc3ccccc31)CC2,-8%,-7,.,-25%
SMILES,SNCA viab count,IP6K1 inh,KDM5B inh,SNCA expr inhib
COc1ccccc1-c1nc(S(=O)(=O)c2ccc3c(c2)OCCO3)c(NCCCN(C)C)o1,.,.,i,.
COC[C@@H]1CN(c2cnccn2)C[C@H]1C(=O)NCCc1cccnc1,4%,8,25µM*,?
Cc1ccc(C(=O)N2CCCn3cc(-c4ccccc4)nc32)cn1,-22%,-5,?,92%
Fc1ccc(CN2CCn3c(nnc3C3CCCNC3)C2)cc1 (stereo not drawn),?,8,25µM*!,-10%[87.6 µM]
COc1ccccc1CNC(=O)c1cc2n(n1)CC(c1ccc3c(c1)OCO3)OC2 (stereo not drawn),0%,0,25µM*,?
Cc1ccc2c(C(=O)N3CCN(c4ccc(F)cc4)CC3)cc(NC(=O)C(C)C)cc2n1,16%,22,?,-2%
